# Among all 96,000 compounds or so, about 19,000 (20%) were called active.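 Rule for the calls: active = blocking of liver enzyme CYP2C9 beyond about 50% at 5 µM (limit read from the data); inactive = the rest.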 Not all results are given here.
# Target: Cytochrome P450 2C9 (Homo sapiens) (UniProt P11712)
# Assay: blockers of cytochrome P450 2C9 activity – biochemical, luminescence, ADME assay, primary screen (AID 777)
# Conditions: CYP2C9 Supersomes, luciferin-H conversion, at 5 µM, hits give high values
# Cytochrome P450 2C9 (Homo sapiens), sequence (P11712 whole entry, looked up): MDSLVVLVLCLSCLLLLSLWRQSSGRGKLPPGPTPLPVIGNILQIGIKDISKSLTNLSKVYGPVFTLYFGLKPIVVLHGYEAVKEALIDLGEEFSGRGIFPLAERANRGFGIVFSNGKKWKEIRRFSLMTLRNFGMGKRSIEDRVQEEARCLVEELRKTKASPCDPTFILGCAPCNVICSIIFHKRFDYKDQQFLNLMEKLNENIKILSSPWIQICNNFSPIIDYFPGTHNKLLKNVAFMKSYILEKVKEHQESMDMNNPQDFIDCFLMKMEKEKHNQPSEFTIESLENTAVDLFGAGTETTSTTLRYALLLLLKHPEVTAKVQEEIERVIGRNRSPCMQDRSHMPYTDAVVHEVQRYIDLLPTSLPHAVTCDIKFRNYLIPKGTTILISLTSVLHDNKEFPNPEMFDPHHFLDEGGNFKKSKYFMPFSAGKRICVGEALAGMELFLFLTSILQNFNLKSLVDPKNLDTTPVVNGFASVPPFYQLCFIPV
row,Structure (SMILES),inhibition
1,COC(=O)CN1C(=O)C2(C(C(=O)OC)=C(N)Oc3ccccc32)C2=C1CC(C)(C)CC2=O (stereo not given),38.6% (inactive)
2,CCNc1nc2[nH]c(=O)c3c(c2s1)OC(N)=C(C#N)C3c1cccs1 (stereo not given),-5.9% (inactive)
3,CC(C)(C)c1ccc(CN2C(=O)CN=C(c3ccccc3)c3ccccc32)cc1,18.9% (inactive)
4,CCOC(=O)C1SC2(C(F)(F)C(F)F)CC1(O)c1c(c(OC)c3occc3c1OC)O2 (stereo not given),87% (active)
5,Cn1c(O)c(C=NCCCC(=O)O)c(=O)n(C)c1=O,-3.8% (inactive)
6,CC(C)c1ccc(O)c(CN2CCN(c3ccccc3)CC2)c1,19.1% (inactive)
7,CC(=O)c1c(O)n(C2CCCCCC2)c(=O)[nH]c1=O,82.9% (active)
8,O=C(O)C1CSC(c2cccnc2)N1 (stereo not given),-16.9% (inactive)
9,CCc1cccc2c(C#N)cn(CC(=O)N3CCOCC3)c12,37.3% (inactive)
10,CCOc1ccc(CN(CCCl)CCCl)cc1C(=O)OC,97.3% (active)
11,Cc1cc(C)cc(NC(=S)NC2CC3CCCC(C2)N3Cc2cccs2)c1 (stereo not given),8.1% (inactive)
12,CC(C)c1ccc(OCC(=O)N2CCN(C)CC2)c(Br)c1,-1.3% (inactive)
13,O=C(CN1CCCCC1)Nc1ccc(Br)cc1C(=O)c1ccccc1Cl,8.7% (inactive)
14,CNC(=O)N(C)c1nnc(C(C)(C)C)s1,-22.2% (inactive)
15,CC(=NCC1CCCO1)c1c(O)n(-c2ccccc2)c(=O)[nH]c1=O (stereo not given),27.9% (inactive)
16,Nc1ccc(C(=O)N/N=C2/CN3CCC2CC3)cc1,8% (inactive)
17,COC(=O)C(c1ccccc1)N1CCCCCC1 (stereo not given),5.8% (inactive)
18,Cc1ccc(Cn2nnnc2CN2CCC(n3nnc4ccccc43)CC2)cc1,93.4% (active)
19,O=c1c2ccccc2nc(-c2ccc(Cl)cc2Cl)n1-c1ccncc1,17.2% (inactive)
20,CCOC(=O)c1c(C)c(C(=O)N2CCC3(CC2)OCCO3)c(C)n1CC,31.2% (inactive)
21,CCOP(=S)(OCC)SCOC(=O)NCC(=O)OC,71.1% (active)
22,COc1ccccc1N1CCN(C(CNC(=O)Oc2ccccc2)c2cccnc2)CC1 (stereo not given),44.1% (inactive)
23,CCc1nc2ccccc2c(=O)n1-c1cccc(OC)c1,-4% (inactive)

row,Structure (SMILES),inhibition
1,Cn1c(O)c(C=Nc2ccc3c(c2)CCC3)c(=O)n(C)c1=O,11.5% (inactive)
2,CCC/C(=N\O)c1c[nH]c2ccccc12,10.1% (inactive)
3,COc1ccc(S(=O)(=O)NCc2ccc(C(=O)N3CCC4(CC3)OCCO4)cc2)cc1,4.3% (inactive)
4,CNP1(NC)=Nc2nn(-c3ccccc3)c(N)c2C(c2ccccc2)=N1,-4% (inactive)
5,CC[N+](CC)(CC)CCCCCCCCCC[N+](CC)(CC)CC,-4.4% (inactive)
6,COc1cc(Cn2c(N)c(C(=O)NCc3ccco3)c3nc4ccccc4nc32)cc(OC)c1OC,100% (active)
7,OC(CNC1CCCCC1)c1ccccc1 (stereo not given),28.7% (inactive)
8,CCN(CC)C(=O)c1ccc(NC(=O)c2cc(-n3cnnc3)ccc2Cl)cc1,32.9% (inactive)
9,Cc1cccc(-n2c(C)nc3cc(C(=O)N4CCC5(CC4)OCCO5)ccc32)c1,13.7% (inactive)
10,Cc1ccc2c(c1)C1CN(C)CCC1N2C(=O)Cn1nnc(-c2ccccc2F)n1 (stereo not given),4.5% (inactive)
11,C[N+]12CN3CN(CN(C3)C1)C2,0.8% (inactive)
12,O=C(COc1ccc2ccccc2c1)N1CCN(Cc2ccncc2)CC1,90.5% (active)
13,COC(=O)C(O)(c1ccc(NC(=O)c2ccco2)c(OC)c1)C(F)(F)F (stereo not given),75.9% (active)
14,CN1CCN(Cc2ccc(OC(F)(F)F)cc2)CC1,3.1% (inactive)
15,COc1ccc(CCn2c(O)c(C=NCCCn3ccnc3)c(=O)[nH]c2=O)cc1OC,61.3% (active)
16,COc1ccccc1-n1c(O)c(C=NC2CC2)c(=O)[nH]c1=O,-3.5% (inactive)
17,CCCCn1c(O)c(C(CC)=NCc2ccco2)c(=O)[nH]c1=O,56.4% (active)
18,CC(=O)c1ccc(OC(NC(=O)Cc2ccccc2)C(Cl)(Cl)Cl)cc1 (stereo not given),86.4% (active)
19,C=Cn1ccnc1P(=S)(c1cc(N(CC)CC)ns1)c1nccn1C=C,12.6% (inactive)
20,COc1ccc(CCn2c(O)c(C=NC3CC3)c(=O)[nH]c2=O)cc1OC,16.5% (inactive)
21,CCOC(=O)C1=C(C)OC(N)=C(C(=O)OC)C12C(=O)Nc1ccc(Br)cc12 (stereo not given),22% (inactive)
22,CCCCCn1c(=O)c(C(=O)NCc2ccccn2)c(O)c2ccccc21,78.1% (active)
23,CC(=C1C(=O)c2ccccc2C1=O)N1CCN(CCN=Cc2c(O)n(C)c(=O)n(C)c2=O)CC1,43.2% (inactive)

row,Structure (SMILES),inhibition
1,O=C(CCN1CCCCC1)NCC(=O)Nc1ccc(Br)cc1C(=O)c1ccccc1,-14.9% (inactive)
2,CCOC(=O)c1c(N)n(CCN2CCOCC2)c2nc3ccccc3nc12,25.6% (inactive)
3,CN1C2C=C(N(C(=O)c3ccc(Cl)cc3)c3ccccc3)CC1CC2 (stereo not given),6.8% (inactive)
4,CC(=O)NC(=O)NC(C)Cc1ccccc1 (stereo not given),-12.4% (inactive)
5,COC(=O)N(c1ccc(OC)cc1)P1(=S)OCCC(C)O1 (stereo not given),12.9% (inactive)
6,COc1ccc(-c2nc(CS(=O)CC(=O)N3CCC4(CC3)OCCO4)c(C)o2)cc1 (stereo not given),14.5% (inactive)
7,CCC(=NCCc1ccccc1)c1c(O)n(C2CCCCC2)c(=O)[nH]c1=O,68.4% (active)
8,Cc1ccc(C)c(NC2=NCCCS2)c1,-2.6% (inactive)
9,O=C(CSC1c2ccccc2-c2ccccc21)N/N=C/c1ccccc1,21.3% (inactive)
10,NC(=O)Nc1cccc(C(F)(F)F)c1,-12.3% (inactive)
11,Cc1cccc(N2C(=O)NC(=O)/C(=C\c3cnn(-c4ccccc4)c3)C2=O)c1,-9.5% (inactive)
12,CCOC(=O)c1c(-c2ccccc2)oc2ccc(OC(=O)N(C)C)cc12,55% (active)
13,Cc1ccc(P(=S)(c2ccc(C)o2)N2CCOCC2)o1,11% (inactive)
14,CC12CN3CC(C)(CN(C1)C3c1cccs1)C2 (stereo not given),-10.5% (inactive)
15,COc1ccc(CN2CCN(c3ccccc3F)CC2)c(OC)c1,60.9% (active)
16,CCN1CCN(C(=O)Cc2coc3cc(C)cc(C)c23)CC1,-3.2% (inactive)
17,CCC(=O)CC(c1ccc([N+](=O)[O-])cc1)c1c(O)c2ccccc2oc1=O (stereo not given),75.8% (active)
18,c1ccc(C2NCc3ccccc3-n3cccc32)cc1 (stereo not given),19.1% (inactive)
19,CCCC(C)n1[nH]c(=O)c2c1NC(=O)CSC2c1ccc(OC)c(OC)c1 (stereo not given),1.7% (inactive)
20,c1ccc2sc(C3CCCNC3)nc2c1 (stereo not given),-23% (inactive)
21,CC(=O)N1CN2CN(C(C)=O)CC(C(=O)c3ccc(Br)cc3)(C2)C1,-14.6% (inactive)
22,Fc1cccc(F)c1CN1CCN(Cc2c(F)cccc2F)CC1,7.2% (inactive)
23,O=C(c1cc2nc(-c3ccccc3)cc(-c3ccccc3)n2n1)N1CCC2(CC1)OCCO2,94.6% (active)

row,Structure (SMILES),inhibition
1,CCOC(=O)C1CN(C)CCC1=O (stereo not given),1.1% (inactive)
2,Cc1cc(OCc2cc(C(=O)O)oc2C)c2c3c(c(=O)oc2c1)CCCC3,22.2% (inactive)
3,O=c1c2ccccc2nc(-c2ccco2)n1-c1ccc(Br)cn1,-4.8% (inactive)
4,c1cncc(CNC2=NCCC2)c1,-10.2% (inactive)
5,CN1CCN(Cc2ccccc2C(F)(F)F)CC1,0.4% (inactive)
6,CSC1=NP(=S)(SC)N(C)c2nc3n(c21)CCC3 (stereo not given),9.2% (inactive)
7,O=C(c1cc(S(=O)(=O)N2CCOCC2)ccc1F)N1CCC2(CC1)OCCO2,-0.4% (inactive)
8,CCOC(=O)CC1=C(C(=O)OCC)C2(C(=O)N1)C(C(=O)OC)=C(N)Oc1ccccc12 (stereo not given),20.6% (inactive)
9,COc1ccccc1N=C1SCCCN1C,-3.6% (inactive)
10,N#Cc1ccc(Cn2cc(C(=O)c3ccco3)c3ccccc32)cc1,77.3% (active)
11,CC(=NC1CCN(Cc2ccccc2)CC1)c1c(O)n(C)c(=O)n(C)c1=O,17.4% (inactive)
12,Cc1cc(N2C(=O)C3CCCN3C2c2ccc(Cl)c(Cl)c2)no1 (stereo not given),41.4% (inactive)
13,CCCCCn1c(=O)c(C(=O)Nc2c(C)n(C)n(-c3ccccc3)c2=O)c(O)c2ccccc21,25.9% (inactive)
14,O=C1/C(=C\c2ccc3c(c2)OCO3)N2CCC1CC2,22.5% (inactive)
15,CN1CCC(N(C)Cc2cccnc2)CC1,-6.3% (inactive)
16,O=C(C1CC(=O)N(C2CCCC2)C1)N1CCC2(CC1)OCCO2 (stereo not given),9.5% (inactive)
17,C/C(CCc1c[nH]c2ccccc12)=N\O,-21.6% (inactive)
18,Cc1ccc(N(C)C(=O)Oc2cccc3ccc(C)nc23)cc1,36.4% (inactive)
19,CCN1c2nc3c(C)cccn3c(=O)c2CC2(C(=O)N(C)C(=O)N(C)C2=O)C1C (stereo not given),-8.4% (inactive)
20,CCN(CC)CCOC(=O)c1cc2cc(COC)ccc2o1,-1.3% (inactive)
21,N[C@@H](Cc1c[nH]c2ccccc12)c1nnc(SCc2c(F)cccc2Cl)o1,70.3% (active)
22,COc1ccc(C(=O)C2CN(C)CC2C(=O)c2ccc(OC)cc2)cc1 (stereo not given),12.4% (inactive)
23,CN1CCN(C(=O)COc2ccc(C(C)(C)C)cc2Br)CC1,-18% (inactive)

row,Structure (SMILES),inhibition
1,CC(=NCc1ccc2c(c1)OCO2)c1c(O)[nH]c(=O)[nH]c1=O,-11.9% (inactive)
2,COc1ccc(C2NCc3ccc4c(c3-n3cccc32)OCO4)cc1OC (stereo not given),10.3% (inactive)
3,Cn1c(C(=O)N2CCC(C(=O)N3CCC4(CC3)OCCO4)CC2)cc2sccc21,-32.3% (inactive)
4,CCOC(=O)c1c(N)n(Cc2ccccc2)c2nc3ccccc3nc12,12% (inactive)
5,Fc1ccc(N2CCN(Cc3ccc4c(c3)OCO4)CC2)cc1,14.2% (inactive)
6,Cc1nc2nc(C)c(CCC(=O)N3CCC4(CC3)OCCO4)c(C)n2n1,3.8% (inactive)
7,CC(=O)N(C1=NCCCS1)c1ccccc1F,18.1% (inactive)
8,CC1(C)C(c2ccccc2)=NC(c2cccnc2)=[N+]1[O-],38.2% (inactive)
9,CCN(CC)P(=O)(Oc1cccc(C)c1)N(CC)CC,46.2% (inactive)
10,CCOC(=O)C(O)(c1ccc(N)c(OC)c1)C(F)(F)F (stereo not given),25.7% (inactive)
11,CN(C)C(=O)NC(O)C(Cl)(Cl)Cl (stereo not given),74.8% (active)
12,O=C1NC(=O)C(C/C=C/c2ccccc2)C(=O)N1,-3% (inactive)
13,CCCCCCN=C(CC)c1c(O)n(CCCC)c(=O)[nH]c1=O,93.6% (active)
14,Cc1nc2ccccn2c1P(=S)(N1CCCCC1)N1CCCCC1,11.7% (inactive)
15,CC1=C(C(=O)Nc2ccccc2)SCCO1,-1.2% (inactive)
16,CCOc1ccc(C2SCC(=O)Nc3c2c(C)nn3C2CCOC(C)(C)C2)cc1 (stereo not given),7.4% (inactive)
17,O=C(c1cc(-c2ccncc2)nc2ccccc12)N1CCC2(CC1)OCCO2,41.9% (inactive)
18,C=CCN1C(=O)C2(C(C(=O)OCC)=C(N)Oc3c2c(=O)oc2ccccc32)c2ccccc21 (stereo not given),88.5% (active)
19,CCOC(=O)C(O)(c1ccc(NC(=O)c2ccco2)c(OC)c1)C(F)(F)F (stereo not given),71.4% (active)
20,CC(=O)Nc1ccccc1C(=O)OCC(=O)c1cccc2ccccc12,80.7% (active)
21,CCC(=NCc1ccco1)c1c(O)n(Cc2ccccc2)c(=O)[nH]c1=O,35.4% (inactive)
22,CCC(=NCCCO)c1c(O)n(-c2ccc(OC)cc2)c(=O)[nH]c1=O,-2.8% (inactive)
23,COc1ccccc1CN1CCN(C(=O)Cc2ccccc2)CC1,31.5% (inactive)
